Reference: PubChem BioAssay

assay: probe aLAP1 signal on lysate-treated microarray – cell lysate, small-molecule microarray, COS7 lysate, primary screen (AID 1124); conditions: probe aLAP1, fluorescence, higher = more signal;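 also: lysate comes from COS7 cells expressing LAP1 and is applied at 0.3 µg/mL; score merges spot fluorescence near 667 nm with signal-to-noise over triplicate slides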

Row | SMILES | composite z-score
1 | COc1ccc(C(=O)Nc2ccc(CN3C(=O)[C@@]4(O[C@@H](CC(=O)N5CCC[C@H]5CO)[C@H]([Si](C)(C)c5ccc(OC)cc5)[C@H]4C)c4ccccc43)cc2)cc1 | 0.045
2 | CN1C(=O)C2C=CC(C(O)C3=C[C@H]4C[C@@H](C3)C4(C)C)N(Nc3ccccc3)C2C1=O (stereo not given in full) | -0.678
3 | CS(=O)(=O)CCOC(=O)C1=CC(CCCO)=CC(c2ccc(CN3CCCC3)cc2)N(Cc2cc3c(cc2Br)OCO3)C=C1C(=O)OCCS(C)(=O)=O (stereo not given) | 1.31
4 | COC(=O)[C@@]1(Cc2ccc(OC)cc2)[C@H]2c3cc(C(=O)N4CCCC4)n(Cc4ccccc4)c3C[C@H]2CN1C(=O)c1ccccc1 | 0.399
5 | C[N+](C)(C)CCCCNC(=O)[C@H]1C[C@H]2C(=O)N[C@@H](Cc3ccccc3)C(=O)N2[C@H]1c1ccc(O)cc1 | 0.0021
6 | C[C@]1(C(=O)NC2CC2)c2ccccc2C(=O)N(Cc2cc(C(F)(F)F)cc(C(F)(F)F)c2)[C@H]1c1ccc(CO)cc1 | 0.283
7 | CCCC#C[Si](O[C@H](CC)c1cn([C@H](CO)Cc2ccccc2)nn1)(C(C)C)C(C)C | -0.126
8 | CC(=O)N1Cc2ccccc2C[C@@]2(COC(c3ccc(OCCCO)cc3)=N2)C1=O | 0.16
9 | CC(C)(C)OC(=O)CC[C@@]1(C(=O)NCCN2CCOCC2)N=C(c2ccc(OCCCO)cc2)O[C@@H]1c1ccccc1N=[N+]=[N-] | 0.0412
10 | CN1C(=O)C2C=CC(C(O)c3ccccc3)N(Nc3ccccc3)C2C1=O (stereo not given) | 0.119
11 | CC(=O)n1cc(C(O)C2C=CC3C(=O)N(C)C(=O)C3N2Nc2ccccc2)c2ccccc21 (stereo not given) | -0.0989
12 | C=C(COC)/C(=C/C[C@H](OC(=O)c1ccncc1)c1ccc(OCCO)cc1)c1cnc2ccccc2c1 | 0.334
13 | COc1ccc(C#Cc2ccc3c(c2)[C@]2(C(=O)N3)[C@H](c3ccccc3OCCO)N3[C@H](c4ccccc4)[C@H](c4ccccc4)OC(=O)[C@H]3[C@@H]2C(=O)O)cc1 | 0.649
14 | C=CC[C@]1(C(=O)N2CCCCC2)N=C(c2ccc(OCCCO)cc2)O[C@H]1c1ccccc1 | 0.488
15 | COCCOC(=O)N1C(=O)[C@@]2(c3cc(C#Cc4ccc(OC)cc4)ccc31)[C@H](C(N)=O)[C@H]1C(=O)O[C@H](c3ccccc3)[C@H](c3ccccc3)N1[C@@H]2c1ccccc1OCCO | 1.11
16 | O=C1OCCC/C=C\[C@H]2OC34C=CCN(Cn5nnc6ccccc65)C(=O)[C@H]3N(CCO)C(=O)[C@@H]4C12 (stereo not given in full) | 0.136
17 | C=CCN1C(=O)[C@@]2(O[C@@H](CCO)[C@H]([Si](C)(C)c3ccc(OC)cc3)[C@H]2C)c2cc(NC(=O)c3ccc(OC)cc3)ccc21 | 0.0327
18 | COc1ccc(C(O)C2C=CC3C(=O)N(c4ccccc4)C(=O)C3N2Nc2ccccc2F)cc1OCc1ccccc1 (stereo not given) | -0.0892

Row | SMILES | composite z-score
19 | CCCCCN1CC=CC23O[C@@H]4/C=C\CCCOC(=O)C4[C@H]2C(=O)N(CCCO)[C@@H]3C1=O (stereo not given in full) | 1.04
20 | CN(C)C(=O)[C@@]1(Cc2ccccc2)N=C(c2ccc(OCCCO)cc2)O[C@H]1c1ccccc1N=[N+]=[N-] | 0.935
21 | O=C1OCC=C[C@H]2OC34C=CCN(CCN5CCOCC5)C(=O)[C@H]3N(CCCO)C(=O)[C@@H]4[C@@H]12 (stereo not given in full) | -0.126
22 | CN(C)C(=O)[C@]1(Cc2ccccc2N=[N+]=[N-])N=C(c2ccc(OCCCO)cc2)O[C@@H]1c1ccccc1 | 0.644
23 | COc1ccc(C(=O)Nc2ccc(CN3C(=O)[C@@]4(O[C@@H](CCO)[C@H]([Si](C)(C)c5ccc(OC)cc5)[C@H]4C)c4ccccc43)cc2)cc1 | 0.292
24 | CCOC(=O)C[C@H]1[C@H](OC(=O)Cc2ccc3c(c2)OCO3)[C@@H](NC(=O)c2ccc3ccccc3c2)c2cc(OCCCO)ccc2N1C(=O)c1ccccc1 | 0.186
25 | COc1ccc(C(=O)O[C@H]2CC[C@]3(C)C4=C(CCC3C2(C)C)[C@]2(C)CC[C@H]([C@H](C)CCCC(C)C)[C@@]2(C)CC4)cc1 (stereo not given in full) | 0.064
26 | CN1C(=O)[C@]2(Cc3ccccc3)N=C(c3ccc(OCCCO)cc3)O[C@@H]2c2ccccc21 | 0.824
27 | COc1ccc(CCNC(=O)[C@@]2(C)c3ccccc3C(=O)N(Cc3cc(F)cc(C(F)(F)F)c3)[C@H]2c2ccc(CO)cc2)cc1 | 0.54
28 | COc1ccc(C(O)C2C=CC3C(=O)NC(=O)C3N2Nc2ccccn2)cc1 (stereo not given) | 0.348
29 | CN(C)CCCC[C@@H]1NC(=O)[C@H]2C[C@@H](C(=O)NCCCCCNC(=O)CS)[C@@H](c3cccc(OCCO)c3)N2C1=O | 0.0827
30 | COC(=O)[C@@]1(Cc2ccc(OC)cc2)[C@H]2c3cc(C(=O)N(C)C)n(Cc4cccc5ccccc45)c3C[C@H]2CN1C(=O)c1ccccc1 | 0.506
31 | C#CCN(Cc1ccccc1Br)C(/C=C/c1ccccc1)CO (stereo not given) | -0.146
32 | COCCOC(=O)N1C(=O)[C@@]2(c3cc(C#CCCO)ccc31)[C@H](C(=O)Nc1nc3ccccc3s1)[C@H]1C(=O)O[C@H](c3ccccc3)[C@H](c3ccccc3)N1[C@@H]2c1ccc(OCCO)cc1 | 0.225
33 | CCOC(=O)C[C@H]1[C@H](OC(=O)c2ccc(C(=O)c3ccccc3)cc2)[C@@H](NC(=O)c2ccc(-c3ccccc3)cc2)c2cc(OCCCO)ccc2N1C(=O)c1ccccc1 | 0.032
34 | COc1ccc([Si](C)(C)[C@@H]2[C@@H](CC(=O)N3Cc4ccccc4C[C@H]3CO)O[C@]3(C(=O)N(C)c4c(Br)cc(C)cc43)[C@H]2C)cc1 | 0.172
35 | O=C1OCCC=C[C@H]2OC34C=CCN(CCN5CCOCC5)C(=O)[C@H]3N(CCCCCCO)C(=O)[C@@H]4C12 (stereo not given in full) | 0.133
